Among all 5,500 compounds or so, about 2,000 (36%) were called active. About 18% were inconclusive and are not listed. The list shows a part of the results. A number with no mark means an inactive call. Cut-off read from the data, not from the text of the source: active = normalized growth mostly below about 0.91 (no sharp cut-off); inconclusive = no clear call, values can overlap the other calls; inactive = mostly above about 0.92.
Assay: chemical genetic growth profiling, strain panel (AID 1159580);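 note: tested at 20 µM; growth read once vehicle control cultures reached saturation at 30 °C; 1 = growth at the plate median or of vehicle wells; lower values mean less growth of the strain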
Settings: S. cerevisiae deletion strains, growth OD

Molecule `CC1(C)C=CC(=O)[C@@]2(C)C1CC(=O)[C@]1(C)C2CC[C@@]2(C)[C@H](c3ccoc3)OC(=O)C3OC321` (stereo partly drawn) has a normalized growth (locus YAL021C, strain ccr4, active compounds read low) of 0.977, a normalized growth (locus YAL026C, strain drs2, active compounds read low) of 1 and a normalized growth (locus YAL030W, strain snc1, active compounds read low) of 0.995. For the same molecule, the normalized growth (locus YBL061C, strain skt5, active compounds read low) was 0.998, the normalized growth (locus YBR009C, strain hhf1, active compounds read low) was 0.984 and the normalized growth (locus YBR021W, strain FUR4, active compounds read low) was 1. For the same molecule, the normalized growth (locus YBR023C, strain chs3, active compounds read low) was 0.983, the normalized growth (locus YBR171W, strain sec66, active compounds read low) was 1.01 and the normalized growth (locus YBR229C, strain ROT2, active compounds read low) was 0.944. For the same molecule, the normalized growth (locus YBR231C, strain swc5, active compounds read low) was 1, the normalized growth (locus YBR279W, strain paf1, active compounds read low) was 0.988 and the normalized growth (locus YCL011C, strain gbp2, active compounds read low) was 0.996. The normalized growth (locus YCL016C, strain dcc1, active compounds read low) was 0.99, the normalized growth (locus YCL029C, strain bik1, active compounds read low) was 0.96 and the normalized growth (locus YCL061C, strain MRC1, active compounds read low) was 1.01. For the same molecule, the normalized growth (locus YCL069W, strain vba3, active compounds read low) was 0.995, the normalized growth (locus YCR088W, strain abp1, active compounds read low) was 1 and the normalized growth (locus YDL005C, strain med2, active compounds read low) was 0.996. The normalized growth (locus YDL035C, strain GPR1, active compounds read low) was 0.945, the normalized growth (locus YDL040C, strain nat1, active compounds read low) was 0.996 and the normalized growth (locus YDL074C, strain BRE1, active compounds read low) was 0.926. For the same molecule, the normalized growth (locus YDL101C, strain DUN1, active compounds read low) was 0.967, the normalized growth (locus YDL185W, strain tfp1, active compounds read low) was 0.966 and the normalized growth (locus YDL192W, strain arf1, active compounds read low) was 0.94. For the same molecule, the normalized growth (locus YDR001C, strain nth1, active compounds read low) was 0.992, the normalized growth (locus YDR069C, strain doa4, active compounds read low) was 0.976 and the normalized growth (locus YDR101C, strain arx1, active compounds read low) was 0.93. The normalized growth (locus YDR137W, strain rgp1, active compounds read low) was 0.843 (active), the normalized growth (locus YDR159W, strain sac3, active compounds read low) was 0.954 and the normalized growth (locus YDR162C, strain NBP2, active compounds read low) was 0.953. The normalized growth (locus YDR195W, strain ref2) was 1.03, the normalized growth (locus YDR297W, strain sur2, active compounds read low) was 0.983 and the normalized growth (locus YDR318W, strain mcm21, active compounds read low) was 0.969. For the same molecule, the normalized growth (locus YDR334W, strain swr1, active compounds read low) was 1, the normalized growth (locus YDR335W, strain msn5, active compounds read low) was 1 and the normalized growth (locus YDR388W, active compounds read low) was 0.982. It also gave a normalized growth (locus YDR392W, strain spt3, active compounds read low) of 0.982, a normalized growth (locus YDR502C, strain sam2, active compounds read low) of 0.983 and a normalized growth (locus YEL003W, strain gim4, active compounds read low) of 0.994. For the same molecule, the normalized growth (locus YEL037C, strain rad23, active compounds read low) was 1, the normalized growth (locus YEL061C, strain CIN8 (second series), active compounds read low) was 0.997 and the normalized growth (locus YEL061C, strain CIN8, active compounds read low) was 0.971. The normalized growth (locus YER015W, strain faa2, active compounds read low) was 0.982, the normalized growth (locus YER016W, strain bim1, active compounds read low) was 0.985 and the normalized growth (locus YER110C, active compounds read low) was 0.959. It also gave a normalized growth (locus YER111C, strain swi4, active compounds read low) of 1, a normalized growth (locus YER155C, strain BEM2 (second series), active compounds read low) of 1.01 and a normalized growth (locus YER155C, strain BEM2, active compounds read low) of 0.998. For the same molecule, the normalized growth (locus YER167W, strain BCK2, active compounds read low) was 0.959, the normalized growth (locus YFR010W, strain ubp6, active compounds read low) was 1.01 and the normalized growth (locus YGL078C, strain dbp3, active compounds read low) was 1.02. For the same molecule, the normalized growth (locus YGL086W, strain mad1, active compounds read low) was 0.979, the normalized growth (locus YGL167C, strain pmr1, active compounds read low) was 0.991 and the normalized growth (locus YGL173C, strain kem1, active compounds read low) was 0.994. The normalized growth (locus YGL227W, strain vid30, active compounds read low) was 0.994, the normalized growth (locus YGL240W, strain doc1, active compounds read low) was 0.99 and the normalized growth (locus YGL248W, strain PDE1, active compounds read low) was 0.974. It also gave a normalized growth (locus YGL253W, strain hxk2, active compounds read low) of 0.994, a normalized growth (locus YGR078C, strain PAC10, active compounds read low) of 0.981 and a normalized growth (locus YGR135W, strain pre9, active compounds read low) of 1.03. The normalized growth (locus YGR252W, strain gcn5, active compounds read low) was 0.966, the normalized growth (locus YHR013C, strain ard1, active compounds read low) was 0.968 and the normalized growth (locus YHR027C, strain rpn1, active compounds read low) was 0.979. The normalized growth (locus YHR030C, strain SLT2, active compounds read low) was 0.98, the normalized growth (locus YHR079C, strain IRE1 (second series), active compounds read low) was 0.975 and the normalized growth (locus YHR094C, strain hxt1, active compounds read low) was 0.967. The normalized growth (locus YHR129C, strain ARP1, active compounds read low) was 0.98, the normalized growth (locus YHR142W, strain chs7, active compounds read low) was 0.999 and the normalized growth (locus YHR200W, strain rpn10, active compounds read low) was 0.986. It also gave a normalized growth (locus YIL066C, strain RNR3, active compounds read low) of 0.904, a normalized growth (locus YIL073C, strain SPO22, active compounds read low) of 1.01 and a normalized growth (locus YIL125W, strain kgd1, active compounds read low) of 0.968. It also gave a normalized growth (locus YIR030C, strain dcg1, active compounds read low) of 0.969, a normalized growth (locus YJL092W, strain hpr5, active compounds read low) of 0.999 and a normalized growth (locus YJL095W, strain BCK1 (second series), active compounds read low) of 0.985. It also gave a normalized growth (locus YJL095W, strain BCK1, active compounds read low) of 0.981, a normalized growth (locus YJL115W, strain asf1, active compounds read low) of 0.994 and a normalized growth (locus YJL129C, strain trk1, active compounds read low) of 0.976. For the same molecule, the normalized growth (locus YJL134W, strain LCB3, active compounds read low) was 0.975, the normalized growth (locus YJL154C, strain vps35, active compounds read low) was 0.996 and the normalized growth (locus YJL164C, strain tpk1, active compounds read low) was 0.991. The normalized growth (locus YJL166W, strain qcr8, active compounds read low) was 0.992, the normalized growth (locus YJL168C, strain set2, active compounds read low) was 0.98 and the normalized growth (locus YJL187C, strain SWE1 (second series), active compounds read low) was 0.977. The normalized growth (locus YJL187C, strain SWE1, active compounds read low) was 0.997, the normalized growth (locus YJR043C, strain POL32, active compounds read low) was 0.981 and the normalized growth (locus YKL009W, strain mrt4, active compounds read low) was 1.02. For the same molecule, the normalized growth (locus YKL068W, active compounds read low) was 0.993, the normalized growth (locus YKL085W, strain MDH1 (second series), active compounds read low) was 1 and the normalized growth (locus YKL085W, strain MDH1, active compounds read low) was 1. It also gave a normalized growth (locus YKL160W, strain elf1, active compounds read low) of 0.987, a normalized growth (locus YKL190W, strain CNB1, active compounds read low) of 0.975 and a normalized growth (locus YKR001C, strain vps1, active compounds read low) of 0.996. The normalized growth (locus YKR026C, strain gcn3, active compounds read low) was 0.989, the normalized growth (locus YKR091W, strain srl3, active compounds read low) was 0.994 and the normalized growth (locus YLL001W, strain dnm1, active compounds read low) was 1.01. It also gave a normalized growth (locus YLL026W, active compounds read low) of 0.984, a normalized growth (locus YLL041C, strain sdh2, active compounds read low) of 1 and a normalized growth (locus YLR027C, strain aat2, active compounds read low) of 0.984. The normalized growth (locus YLR039C, strain RIC1, active compounds read low) was 0.863, the normalized growth (locus YLR058C, strain SHM2, active compounds read low) was 0.949 and the normalized growth (locus YLR102C, strain apc9, active compounds read low) was 0.972. For the same molecule, the normalized growth (locus YLR221C, strain rsa3, active compounds read low) was 1, the normalized growth (locus YLR258W, strain gsy2, active compounds read low) was 0.988 and the normalized growth (locus YLR262C, strain YPT6 (second series), active compounds read low) was 0.905. The normalized growth (locus YLR262C, strain YPT6, active compounds read low) was 0.857, the normalized growth (locus YLR268W, strain sec22, active compounds read low) was 0.911 and the normalized growth (locus YLR320W, strain mms22, active compounds read low) was 0.988. It also gave a normalized growth (locus YLR342W, strain FKS1 (second series), active compounds read low) of 0.915, a normalized growth (locus YLR342W, strain FKS1, active compounds read low) of 1.01 and a normalized growth (locus YLR357W, strain rsc2, active compounds read low) of 1.01. For the same molecule, the normalized growth (locus YLR370C, strain arc18, active compounds read low) was 0.992, the normalized growth (locus YLR371W, strain rom2, active compounds read low) was 0.901 (active) and the normalized growth (locus YLR384C, strain iki3, active compounds read low) was 1. For the same molecule, the normalized growth (locus YLR418C, strain cdc73, active compounds read low) was 0.952, the normalized growth (locus YML016C, strain PPZ1, active compounds read low) was 0.951 and the normalized growth (locus YML032C, strain rad52, active compounds read low) was 0.936. It also gave a normalized growth (locus YML120C, strain ndi1, active compounds read low) of 0.99, a normalized growth (locus YML124C, strain tub3, active compounds read low) of 0.973 and a normalized growth (locus YMR058W, strain fet3, active compounds read low) of 1.01. For the same molecule, the normalized growth (locus YMR078C, strain ctf18, active compounds read low) was 0.974, the normalized growth (locus YMR125W, strain sto1, active compounds read low) was 0.995 and the normalized growth (locus YMR129W, active compounds read low) was 0.99. It also gave a normalized growth (locus YMR205C, strain PFK2, active compounds read low) of 1.01, a normalized growth (locus YMR223W, strain ubp8, active compounds read low) of 0.984 and a normalized growth (locus YMR231W, strain pep5, active compounds read low) of 1.01. It also gave a normalized growth (locus YMR263W, strain SAP30, active compounds read low) of 0.975, a normalized growth (locus YMR307W, strain GAS1, active compounds read low) of 0.865 and a normalized growth (locus YNL067W, strain RPL9B, active compounds read low) of 1.02. For the same molecule, the normalized growth (locus YNL071W, strain lat1, active compounds read low) was 0.999, the normalized growth (locus YNL153C, strain GIM3, active compounds read low) was 0.981 and the normalized growth (locus YNL209W, strain ssb2, active compounds read low) was 0.984. It also gave a normalized growth (locus YNL233W, strain BNI4, active compounds read low) of 0.984, a normalized growth (locus YNL248C, strain rpa49, active compounds read low) of 0.983 and a normalized growth (locus YNL250W, strain rad50, active compounds read low) of 1. The normalized growth (locus YNL271C, strain bni1, active compounds read low) was 0.963, the normalized growth (locus YNL298W, strain CLA4, active compounds read low) was 0.97 and the normalized growth (locus YNL307C, strain MCK1, active compounds read low) was 0.961. It also gave a normalized growth (locus YNL322C, strain KRE1 (second series), active compounds read low) of 0.989, a normalized growth (locus YNR049C, strain mso1, active compounds read low) of 1 and a normalized growth (locus YNR052C, strain pop2, active compounds read low) of 0.977. For the same molecule, the normalized growth (locus YOL006C, strain TOP1, active compounds read low) was 0.813, the normalized growth (locus YOL012C, strain htz1) was 1.08 and the normalized growth (locus YOL147C, strain pex11, active compounds read low) was 0.971. The normalized growth (locus YOR001W, strain rrp6, active compounds read low) was 1, the normalized growth (locus YOR061W, strain CKA2, active compounds read low) was 0.924 and the normalized growth (locus YOR069W, strain VPS5, active compounds read low) was 0.981. For the same molecule, the normalized growth (locus YOR070C, strain gyp1, active compounds read low) was 1, the normalized growth (locus YOR080W, strain dia2, active compounds read low) was 1 and the normalized growth (locus YOR083W, strain WHI5, active compounds read low) was 0.999. The normalized growth (locus YOR106W, strain vam3, active compounds read low) was 1, the normalized growth (locus YOR136W, strain idh2, active compounds read low) was 0.981 and the normalized growth (locus YOR144C, strain elg1, active compounds read low) was 0.973. It also gave a normalized growth (locus YOR184W, strain ser1, active compounds read low) of 0.922, a normalized growth (locus YOR265W, strain rbl2, active compounds read low) of 1 and a normalized growth (locus YOR270C, strain vph1, active compounds read low) of 0.833. It also gave a normalized growth (locus YOR290C, strain snf2, active compounds read low) of 0.974, a normalized growth (locus YOR316C, strain cot1, active compounds read low) of 0.965 and a normalized growth (locus YPL051W, strain arl3, active compounds read low) of 0.987. The normalized growth (locus YPL055C, strain LGE1, active compounds read low) was 0.884, the normalized growth (locus YPL078C, strain atp4, active compounds read low) was 1 and the normalized growth (locus YPL106C, strain sse1, active compounds read low) was 1. For the same molecule, the normalized growth (locus YPL240C, strain hsp82, active compounds read low) was 0.999, the normalized growth (locus YPR119W, strain clb2, active compounds read low) was 0.985 and the normalized growth (locus YPR141C, strain kar3, active compounds read low) was 0.972. For the same molecule, the normalized growth (locus YPR163C, strain tif3, active compounds read low) was 0.956, the normalized growth (locus YPR167C, strain met16, active compounds read low) was 0.986 and the normalized growth (strain wtn01, active compounds read low) was 0.936.
